The results in this text go back to paper PMC7862700, “An all-to-all approach to the identification of sequence-specific readers for epigenetic DNA modifications on cytosine”.

What all share (assay): DAPPL (digital affinity profiling via proximity ligation, sequencing); 10 mM Tris-HCl pH 7.5, 50 mM NaCl, 1 mM DTT, 4% glycerol, room temperature, 30 min; GST-TFs on glutathione beads, 16-mer random dsDNA library, 0.1% formaldehyde crosslink after washing; high values mean tight binding
The target of one assay is T1, FLI1 (Homo sapiens, UniProt Q01543 1-452).
T1 sequence: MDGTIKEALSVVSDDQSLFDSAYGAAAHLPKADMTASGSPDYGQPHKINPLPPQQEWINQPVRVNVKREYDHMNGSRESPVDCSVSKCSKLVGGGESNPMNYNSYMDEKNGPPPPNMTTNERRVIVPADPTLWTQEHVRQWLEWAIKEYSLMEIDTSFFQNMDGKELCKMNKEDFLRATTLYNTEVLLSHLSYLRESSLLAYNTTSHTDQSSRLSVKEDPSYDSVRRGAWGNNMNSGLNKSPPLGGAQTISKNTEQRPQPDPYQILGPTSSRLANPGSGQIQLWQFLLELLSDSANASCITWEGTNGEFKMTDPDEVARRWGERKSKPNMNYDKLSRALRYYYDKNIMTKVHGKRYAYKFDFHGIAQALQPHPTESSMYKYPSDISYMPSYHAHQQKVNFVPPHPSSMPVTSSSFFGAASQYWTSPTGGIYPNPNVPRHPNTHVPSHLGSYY
Conditions: protein: recombinant; tags: N-terminal GST; dsDNA, one strand shown. In short, it runs like this:
(§1)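 Binding signal is each hexamer's read frequency for a factor divided by its frequency in the tag-only sample. The factors were GST-fused human transcription factors from yeast, captured on glutathione beads, DNA-barcoded and pooled with that sample. Pools were incubated with 200 nmole of a random double-stranded 16-mer DNA library in Tris/NaCl/DTT/glycerol buffer at room temperature for 30 min, then washed, crosslinked with 0.1% formaldehyde, proximity-ligated with BsaI/T4 ligase (1 h, 37 °C), PCR-amplified and sequenced on an Illumina NextSeq500.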

In another assay the target is T2, ELK1 (Homo sapiens, UniProt P19419 1-428).
T2 sequence: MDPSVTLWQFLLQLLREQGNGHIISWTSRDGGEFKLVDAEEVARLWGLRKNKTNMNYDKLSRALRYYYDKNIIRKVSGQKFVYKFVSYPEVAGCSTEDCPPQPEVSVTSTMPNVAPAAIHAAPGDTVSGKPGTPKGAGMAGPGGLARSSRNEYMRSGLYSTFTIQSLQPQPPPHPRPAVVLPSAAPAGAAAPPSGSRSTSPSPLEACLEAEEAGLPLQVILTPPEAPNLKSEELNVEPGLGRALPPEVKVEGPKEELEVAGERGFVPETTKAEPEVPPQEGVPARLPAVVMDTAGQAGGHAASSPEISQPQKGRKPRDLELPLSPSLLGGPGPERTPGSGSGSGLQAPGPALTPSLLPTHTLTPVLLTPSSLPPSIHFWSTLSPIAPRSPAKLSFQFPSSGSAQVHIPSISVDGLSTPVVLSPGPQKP
Conditions: protein: recombinant; tags: N-terminal GST; dsDNA, one strand shown. In short, it runs like this:
as §1

In the next assay the target is T3, GABPA (Homo sapiens, UniProt Q06546 1-454).
T3 sequence: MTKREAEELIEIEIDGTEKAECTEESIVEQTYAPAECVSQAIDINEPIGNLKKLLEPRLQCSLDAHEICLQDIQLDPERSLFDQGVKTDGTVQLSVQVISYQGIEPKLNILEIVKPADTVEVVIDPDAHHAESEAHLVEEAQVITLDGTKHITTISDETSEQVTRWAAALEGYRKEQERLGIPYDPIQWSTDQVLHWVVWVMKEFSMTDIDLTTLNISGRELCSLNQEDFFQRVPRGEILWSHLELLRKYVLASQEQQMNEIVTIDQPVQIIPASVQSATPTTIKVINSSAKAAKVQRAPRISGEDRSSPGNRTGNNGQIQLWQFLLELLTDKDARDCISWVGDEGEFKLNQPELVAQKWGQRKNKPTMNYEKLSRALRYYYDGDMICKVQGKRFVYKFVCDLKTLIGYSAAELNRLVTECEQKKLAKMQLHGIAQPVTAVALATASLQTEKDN
Conditions: protein: recombinant; tags: N-terminal GST; dsDNA, one strand shown. In short, it runs like this:
as §1

A further assay deals with T4, ERG (Homo sapiens, UniProt P11308 1-479).
T4 sequence: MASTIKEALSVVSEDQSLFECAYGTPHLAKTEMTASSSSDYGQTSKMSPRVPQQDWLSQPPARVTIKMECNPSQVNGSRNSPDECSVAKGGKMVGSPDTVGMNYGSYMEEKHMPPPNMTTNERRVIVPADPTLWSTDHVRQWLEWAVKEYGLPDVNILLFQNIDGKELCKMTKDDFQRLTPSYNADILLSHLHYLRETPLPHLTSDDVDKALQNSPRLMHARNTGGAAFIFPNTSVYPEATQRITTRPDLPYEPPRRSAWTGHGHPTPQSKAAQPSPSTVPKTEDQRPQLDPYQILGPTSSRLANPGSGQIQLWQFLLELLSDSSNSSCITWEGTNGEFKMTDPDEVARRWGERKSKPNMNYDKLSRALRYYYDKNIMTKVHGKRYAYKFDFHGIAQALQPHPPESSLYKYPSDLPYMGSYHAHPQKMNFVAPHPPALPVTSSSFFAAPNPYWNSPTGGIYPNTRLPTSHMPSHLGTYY
Conditions: protein: recombinant; tags: N-terminal GST; dsDNA, one strand shown. In short, it runs like this:
as §1

Another assay addresses ELF1 (Homo sapiens, UniProt P32519 1-619). Conditions: protein: recombinant; tags: N-terminal GST; dsDNA, one strand shown. In short, it runs like this:
as §1

Another assay addresses T5, EHF (Homo sapiens, UniProt Q9NZC4 1-300).
T5 sequence: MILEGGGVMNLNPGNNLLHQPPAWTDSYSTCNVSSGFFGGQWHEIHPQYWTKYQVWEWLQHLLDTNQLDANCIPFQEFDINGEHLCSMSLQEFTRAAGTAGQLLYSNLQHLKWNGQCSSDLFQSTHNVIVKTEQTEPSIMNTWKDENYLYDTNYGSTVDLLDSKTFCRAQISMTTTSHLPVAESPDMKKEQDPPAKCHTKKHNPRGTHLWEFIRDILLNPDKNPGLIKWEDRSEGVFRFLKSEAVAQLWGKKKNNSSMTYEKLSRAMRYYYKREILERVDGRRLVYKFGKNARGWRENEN
Conditions: protein: recombinant; tags: N-terminal GST; dsDNA, one strand shown. In short, it runs like this: as §1

For the next assay, the target named is SPI1 (Homo sapiens, UniProt P17947 1-270). Conditions: protein: recombinant; tags: N-terminal GST; dsDNA, one strand shown. In short, it runs like this: as §1
A further assay addresses SPIB (Homo sapiens, UniProt Q01892 1-262). Conditions: protein: recombinant; tags: N-terminal GST; dsDNA, one strand shown. In short, it runs like this:
as §1

Another assay deals with T6, ELK3 (Homo sapiens, UniProt P41970 1-407).
T6 sequence: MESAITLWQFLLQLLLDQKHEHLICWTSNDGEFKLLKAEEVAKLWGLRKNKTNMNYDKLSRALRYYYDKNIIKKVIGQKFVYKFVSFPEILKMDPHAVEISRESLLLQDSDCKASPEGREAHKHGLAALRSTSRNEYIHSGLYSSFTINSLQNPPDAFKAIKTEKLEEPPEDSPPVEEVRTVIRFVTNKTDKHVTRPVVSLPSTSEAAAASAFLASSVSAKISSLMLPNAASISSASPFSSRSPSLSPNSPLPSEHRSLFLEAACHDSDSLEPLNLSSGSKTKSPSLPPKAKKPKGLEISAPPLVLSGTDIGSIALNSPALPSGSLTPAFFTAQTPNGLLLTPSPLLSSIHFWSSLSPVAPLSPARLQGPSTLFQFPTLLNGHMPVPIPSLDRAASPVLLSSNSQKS
Conditions: protein: recombinant; tags: N-terminal GST; dsDNA, one strand shown. In short, it runs like this:
as §1

For the next assay, the target named is T7, FEV (Homo sapiens, UniProt Q99581 1-238).
T7 sequence: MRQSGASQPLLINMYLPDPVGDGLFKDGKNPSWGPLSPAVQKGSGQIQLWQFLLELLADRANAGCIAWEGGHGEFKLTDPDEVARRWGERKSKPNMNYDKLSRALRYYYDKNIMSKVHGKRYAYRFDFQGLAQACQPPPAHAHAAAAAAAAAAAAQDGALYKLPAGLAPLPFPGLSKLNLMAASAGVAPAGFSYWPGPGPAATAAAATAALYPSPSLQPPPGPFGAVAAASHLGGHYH
Conditions: protein: recombinant; tags: N-terminal GST; dsDNA, one strand shown. In short, it runs like this: as §1

A further assay deals with ETV5 (Homo sapiens, UniProt P41161 1-510). Conditions: protein: recombinant; tags: N-terminal GST; dsDNA, one strand shown. In short, it runs like this: as §1
ETV5, sequence (P41161 whole entry): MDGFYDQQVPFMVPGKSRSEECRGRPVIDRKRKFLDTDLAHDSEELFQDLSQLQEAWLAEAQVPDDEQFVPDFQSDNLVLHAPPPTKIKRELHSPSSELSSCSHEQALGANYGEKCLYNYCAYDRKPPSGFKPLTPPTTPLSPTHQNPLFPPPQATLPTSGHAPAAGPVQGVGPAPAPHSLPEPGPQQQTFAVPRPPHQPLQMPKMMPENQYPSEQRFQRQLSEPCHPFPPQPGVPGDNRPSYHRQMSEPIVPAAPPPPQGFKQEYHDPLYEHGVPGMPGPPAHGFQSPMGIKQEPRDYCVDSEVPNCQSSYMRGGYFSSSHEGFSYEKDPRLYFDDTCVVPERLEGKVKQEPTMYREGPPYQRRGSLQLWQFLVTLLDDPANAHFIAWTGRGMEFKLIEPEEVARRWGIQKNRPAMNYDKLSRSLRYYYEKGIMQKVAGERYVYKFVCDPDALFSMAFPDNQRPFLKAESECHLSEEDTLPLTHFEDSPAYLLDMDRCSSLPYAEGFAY
For the next assay, the target named is HSF1 (Homo sapiens, UniProt Q00613 1-529). Conditions: protein: recombinant; tags: N-terminal GST; chain copies: 3; dsDNA, one strand shown. In short, it runs like this: as §1
HSF1, sequence (Q00613 whole entry): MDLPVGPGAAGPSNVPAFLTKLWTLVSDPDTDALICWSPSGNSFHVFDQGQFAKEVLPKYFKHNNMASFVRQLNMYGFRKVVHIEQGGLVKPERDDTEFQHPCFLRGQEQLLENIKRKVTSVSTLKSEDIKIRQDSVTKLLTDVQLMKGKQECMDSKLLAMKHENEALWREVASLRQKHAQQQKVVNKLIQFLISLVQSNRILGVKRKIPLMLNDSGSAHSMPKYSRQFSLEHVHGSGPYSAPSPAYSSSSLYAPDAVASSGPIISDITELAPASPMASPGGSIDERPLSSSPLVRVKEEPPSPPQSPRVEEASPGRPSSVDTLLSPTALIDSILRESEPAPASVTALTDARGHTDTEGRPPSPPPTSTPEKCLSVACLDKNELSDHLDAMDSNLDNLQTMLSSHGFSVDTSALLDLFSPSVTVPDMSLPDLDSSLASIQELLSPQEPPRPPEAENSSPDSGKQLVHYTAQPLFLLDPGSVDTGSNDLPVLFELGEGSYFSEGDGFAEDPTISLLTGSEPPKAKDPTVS
A further assay has as its target T8, SPIC (Homo sapiens, UniProt Q8N5J4 1-248).
T8 sequence: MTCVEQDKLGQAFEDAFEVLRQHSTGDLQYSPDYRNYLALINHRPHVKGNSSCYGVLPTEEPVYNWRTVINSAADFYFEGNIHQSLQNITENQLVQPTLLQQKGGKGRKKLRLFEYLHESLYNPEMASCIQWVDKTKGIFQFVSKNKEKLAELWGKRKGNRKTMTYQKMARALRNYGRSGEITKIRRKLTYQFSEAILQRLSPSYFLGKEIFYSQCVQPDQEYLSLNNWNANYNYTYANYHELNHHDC
Conditions: protein: recombinant; tags: N-terminal GST; dsDNA, one strand shown. In short, it runs like this: as §1

The next assay deals with ELF4 (Homo sapiens, UniProt Q99607 1-663). Conditions: protein: recombinant; tags: N-terminal GST; dsDNA, one strand shown. In short, it runs like this: as §1
ELF4, sequence (Q99607 whole entry): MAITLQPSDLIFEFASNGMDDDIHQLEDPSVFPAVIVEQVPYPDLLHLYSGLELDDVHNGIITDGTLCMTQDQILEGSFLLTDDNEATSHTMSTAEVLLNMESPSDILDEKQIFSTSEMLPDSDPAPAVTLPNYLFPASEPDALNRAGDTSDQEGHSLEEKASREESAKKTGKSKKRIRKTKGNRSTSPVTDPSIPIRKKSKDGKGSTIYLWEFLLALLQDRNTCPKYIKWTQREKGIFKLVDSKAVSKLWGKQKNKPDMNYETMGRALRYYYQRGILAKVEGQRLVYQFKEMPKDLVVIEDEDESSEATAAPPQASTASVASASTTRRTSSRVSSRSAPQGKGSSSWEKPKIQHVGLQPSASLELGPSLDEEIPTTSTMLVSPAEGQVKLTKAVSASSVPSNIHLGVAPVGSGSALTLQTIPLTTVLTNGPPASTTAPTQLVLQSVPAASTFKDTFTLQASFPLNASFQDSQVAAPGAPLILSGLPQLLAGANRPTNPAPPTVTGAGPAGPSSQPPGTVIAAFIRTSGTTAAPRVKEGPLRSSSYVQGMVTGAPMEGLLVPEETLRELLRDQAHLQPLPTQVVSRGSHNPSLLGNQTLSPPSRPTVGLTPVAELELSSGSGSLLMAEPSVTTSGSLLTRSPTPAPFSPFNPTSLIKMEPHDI
Another assay has as its target T9, ELK4 (Homo sapiens, UniProt P28324-2 1-405).
T9 sequence: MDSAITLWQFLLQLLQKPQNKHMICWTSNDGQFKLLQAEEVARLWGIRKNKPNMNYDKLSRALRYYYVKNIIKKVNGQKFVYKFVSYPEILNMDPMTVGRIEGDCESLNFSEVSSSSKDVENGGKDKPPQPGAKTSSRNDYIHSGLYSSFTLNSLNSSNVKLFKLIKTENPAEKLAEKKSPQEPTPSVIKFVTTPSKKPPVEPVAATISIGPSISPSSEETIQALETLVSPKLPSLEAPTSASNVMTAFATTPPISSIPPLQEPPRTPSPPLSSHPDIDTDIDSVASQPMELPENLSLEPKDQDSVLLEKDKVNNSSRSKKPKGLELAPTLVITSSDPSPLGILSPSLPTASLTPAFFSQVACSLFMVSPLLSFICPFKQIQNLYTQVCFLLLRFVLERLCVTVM
Conditions: protein: recombinant; tags: N-terminal GST; dsDNA, one strand shown. In short, it runs like this: as §1

The target in a further assay is T10, ETV2 (Homo sapiens, UniProt O00321 1-342).
T10 sequence: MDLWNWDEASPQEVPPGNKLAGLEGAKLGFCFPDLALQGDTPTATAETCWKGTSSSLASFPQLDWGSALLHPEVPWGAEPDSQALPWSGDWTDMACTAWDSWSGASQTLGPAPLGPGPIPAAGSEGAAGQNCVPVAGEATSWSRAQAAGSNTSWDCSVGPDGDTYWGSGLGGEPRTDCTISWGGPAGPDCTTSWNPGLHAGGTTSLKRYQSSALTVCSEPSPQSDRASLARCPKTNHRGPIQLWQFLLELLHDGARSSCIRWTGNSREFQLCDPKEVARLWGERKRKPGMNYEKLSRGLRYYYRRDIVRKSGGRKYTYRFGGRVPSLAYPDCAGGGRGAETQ
Conditions: protein: recombinant; tags: N-terminal GST; dsDNA, one strand shown. In short, it runs like this:
as §1

The target in a further assay is T11, ELF3 (Homo sapiens, UniProt P78545 1-371).
T11 sequence: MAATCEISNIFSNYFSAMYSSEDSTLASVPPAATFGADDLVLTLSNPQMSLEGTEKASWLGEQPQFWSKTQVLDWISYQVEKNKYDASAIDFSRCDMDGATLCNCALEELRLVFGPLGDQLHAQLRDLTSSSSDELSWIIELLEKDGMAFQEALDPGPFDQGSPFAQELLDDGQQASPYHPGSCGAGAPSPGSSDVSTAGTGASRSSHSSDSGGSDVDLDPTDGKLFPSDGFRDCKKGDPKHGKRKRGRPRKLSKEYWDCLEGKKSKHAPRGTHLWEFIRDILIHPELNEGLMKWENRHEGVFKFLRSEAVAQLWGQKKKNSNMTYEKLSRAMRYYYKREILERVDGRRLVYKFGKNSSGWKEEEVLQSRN
Conditions: protein: recombinant; tags: N-terminal GST; dsDNA, one strand shown. In short, it runs like this: as §1

The next assay addresses CRX (Homo sapiens, UniProt O43186 1-299). Conditions: protein: recombinant; tags: N-terminal GST; dsDNA, one strand shown. In short, it runs like this:
as §1

In another assay the target is ETV1 (Homo sapiens, UniProt P50549 1-477). Conditions: protein: recombinant; tags: N-terminal GST; dsDNA, one strand shown. In short, it runs like this:
as §1

CRX, sequence (O43186 whole entry): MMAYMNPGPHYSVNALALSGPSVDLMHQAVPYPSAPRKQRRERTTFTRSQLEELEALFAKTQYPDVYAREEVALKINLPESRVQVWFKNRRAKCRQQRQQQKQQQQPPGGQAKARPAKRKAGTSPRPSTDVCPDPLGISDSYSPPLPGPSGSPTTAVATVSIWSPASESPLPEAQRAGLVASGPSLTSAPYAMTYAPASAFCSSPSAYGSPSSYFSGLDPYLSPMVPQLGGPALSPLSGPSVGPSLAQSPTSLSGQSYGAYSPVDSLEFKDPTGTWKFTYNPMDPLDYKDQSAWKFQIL
SPIB, sequence (Q01892 whole entry): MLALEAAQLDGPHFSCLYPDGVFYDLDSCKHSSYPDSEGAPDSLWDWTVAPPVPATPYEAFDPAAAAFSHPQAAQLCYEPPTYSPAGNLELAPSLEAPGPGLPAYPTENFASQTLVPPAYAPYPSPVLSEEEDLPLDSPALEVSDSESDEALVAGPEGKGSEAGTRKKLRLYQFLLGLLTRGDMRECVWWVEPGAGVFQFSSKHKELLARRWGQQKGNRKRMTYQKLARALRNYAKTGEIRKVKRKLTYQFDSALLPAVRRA
ETV1, sequence (P50549 whole entry): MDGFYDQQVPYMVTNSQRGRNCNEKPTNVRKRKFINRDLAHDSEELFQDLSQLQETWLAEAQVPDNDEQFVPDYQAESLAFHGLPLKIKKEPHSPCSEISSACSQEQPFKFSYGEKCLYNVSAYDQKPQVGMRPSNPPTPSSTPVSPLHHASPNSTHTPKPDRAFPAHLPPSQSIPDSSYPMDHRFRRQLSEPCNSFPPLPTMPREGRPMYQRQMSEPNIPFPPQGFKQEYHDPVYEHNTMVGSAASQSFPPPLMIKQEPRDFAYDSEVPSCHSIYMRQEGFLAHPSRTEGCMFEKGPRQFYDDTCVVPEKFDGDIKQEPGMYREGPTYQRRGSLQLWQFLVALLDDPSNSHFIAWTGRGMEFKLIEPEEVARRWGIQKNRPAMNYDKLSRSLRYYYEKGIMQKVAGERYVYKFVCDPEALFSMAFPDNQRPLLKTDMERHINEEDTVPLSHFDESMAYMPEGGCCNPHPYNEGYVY
ELF1, sequence (P32519 whole entry): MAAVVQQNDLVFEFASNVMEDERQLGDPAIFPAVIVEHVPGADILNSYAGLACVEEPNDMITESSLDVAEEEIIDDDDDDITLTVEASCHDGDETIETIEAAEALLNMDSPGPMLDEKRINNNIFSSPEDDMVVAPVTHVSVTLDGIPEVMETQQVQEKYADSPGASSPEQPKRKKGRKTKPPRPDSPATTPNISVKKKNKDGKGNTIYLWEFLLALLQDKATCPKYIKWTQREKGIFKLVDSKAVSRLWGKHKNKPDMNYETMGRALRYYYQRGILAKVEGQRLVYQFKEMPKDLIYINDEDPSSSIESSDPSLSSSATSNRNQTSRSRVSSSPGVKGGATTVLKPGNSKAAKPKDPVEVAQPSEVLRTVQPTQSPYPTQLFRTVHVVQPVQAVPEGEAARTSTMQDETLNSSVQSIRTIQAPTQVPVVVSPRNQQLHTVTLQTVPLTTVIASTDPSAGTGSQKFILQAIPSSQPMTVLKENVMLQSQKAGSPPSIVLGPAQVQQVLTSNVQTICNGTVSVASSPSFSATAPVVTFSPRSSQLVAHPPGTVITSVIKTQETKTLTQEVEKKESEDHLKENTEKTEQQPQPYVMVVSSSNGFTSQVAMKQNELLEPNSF

For the sequence CTTTAA, the binding signal with FLI1 is 1.37 fold enrichment (6-mer frequency, TF over GST control); in the assay with ELK1, 1.27 fold enrichment (6-mer frequency, TF over GST control); with GABPA, 1.28 fold enrichment (6-mer frequency, TF over GST control); with ERG, 1.27 fold enrichment (6-mer frequency, TF over GST control); with ELF1 it was 1.33 fold enrichment (6-mer frequency, TF over GST control); with EHF it was 1.2 fold enrichment (6-mer frequency, TF over GST control). The binding signal is 1.39 fold enrichment (6-mer frequency, TF over GST control) with SPI1; 1.19 fold enrichment (6-mer frequency, TF over GST control) with SPIB; 1.28 fold enrichment (6-mer frequency, TF over GST control) in the assay with ELK3; 1.23 fold enrichment (6-mer frequency, TF over GST control) with FEV; 1.24 fold enrichment (6-mer frequency, TF over GST control) in the assay with ETV5; 1.58 fold enrichment (6-mer frequency, TF over GST control) with HSF1. The binding signal was 1.36 fold enrichment (6-mer frequency, TF over GST control) in the assay with SPIC; 1.26 fold enrichment (6-mer frequency, TF over GST control) in the assay with ELF4; 1.28 fold enrichment (6-mer frequency, TF over GST control) with ELK4; 1.27 fold enrichment (6-mer frequency, TF over GST control) in the assay with ETV2; 1.39 fold enrichment (6-mer frequency, TF over GST control) with ELF3; 2.25 fold enrichment (6-mer frequency, TF over GST control) with CRX. In the assay with ETV1, the binding signal is 1.3 fold enrichment (6-mer frequency, TF over GST control).
